High-throughput results from PubChem.
This is a sample that favours compounds with a hit; in the whole collection about 7.4% have one here.
NIH3T3 tox: kills NIH 3T3 cells | NIH 3T3 viability, CellTiter-Glo ATP luminescence, 48-72 h | Potency, µM (highest dose often 96.7 µM), for the others: at the highest dose activity change, negative = cytotoxicity, usual class: inhibitors | actives 4.3% (n = 94,000) | AID 1345082; note: nearly all actives have a fitted effect of over 55% in size
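ATP-dependent luminescence (CellTiter-Glo) served as the viability signal for NIH 3T3 cells treated with compound for 48 or 72 hr at 37 °C.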
NPR1 antag: antagonists of human natriuretic peptide receptor Npr1; HEK293 hNpr1 GloSensor cGMP, ANP-stimulated luminescence; actives 1.6% (n = 76,000); Potency, µM (doses to about 46.3 µM), for inactives: top-dose activity change, negative = inhibition, hits mostly inhibitors; AID 1347048; P16066; calls by dose curve; note: nearly all actives have a fitted effect of over 60% in size
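Compound pre-incubated 30 min at room temperature on GloSensor-loaded HEK293 cells stably carrying hNpr1 and the pGS-40F cGMP biosensor. Stimulation uses hNppA at 0.1 nM final; luminescence is taken at baseline and 20 min post-agonist.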
HEK293 tox: HEK 293 cell cytotoxicity; HEK 293 viability, ATP luminescence (CellTiter-Glo), 48-72 h; Potency, µM (series often up to 115 µM), for the others: top-dose activity change, negative = cytotoxicity, usual class: inhibitors; actives 6.6% (n = 94,000); AID 1345083; note: nearly all actives have a fitted effect of over 60% in size
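Pintool-delivered compounds were incubated with HEK 293 cells (250 cells/well) at 37 degree Celsius for 48 or 72 hr. ATP-dependent luminescence (CellTiter-Glo) then reported remaining viable cells.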
SNCA expr inhib: SNCA gene expression inhibition; HEK-293 SNCA-luciferase knock-in, luminescence, 24 h; Potency, µM (doses to about 57.2 µM), without a hit: at the top dose activity change, negative = inhibition, hits mostly inhibitors; actives 0.17% (n = 140,000); AID 1671194;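 note: plate controls were DMSO cells for no effect and cell-free wells for full effect; nearly all actives have a fitted effect of over 45% in size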
HEK293 viab: reduces viability of HEK-293 SNCA reporter cells | HEK-293-SNCA-luc viability, GF-AFC fluorescence, 24 h | Potency, µM (highest dose often 57.1 µM), for the others: at the highest dose activity change, negative = cytotoxicity, hits mostly cytotoxic | actives 0.12% (n = 150,000) | AID 1671193;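 note: 0% = DMSO-treated cells and -100% = medium-only wells without cells; nearly all actives have a fitted effect of over 30% in size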
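HEK-293-SNCA-luc cells (1500/well) plated 24 h, then exposed 24 h to a dilution series; GF-AFC added 30 min at 37C, fluorescence 405/540 nm; normalised to medium-only and DMSO wells, Hill fit.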
FLuc inh: inhibitors of firefly (Photinus pyralis) luciferase; actives 2.5% (n = 76,000); Potency, µM (series often up to 115 µM), most hits filed as inhibitors; purified P. pyralis luciferase, luminescence, biochemical; P08659; note: nearly all actives have a fitted effect of over 65% in size
Target sequence (P08659 whole entry, looked up): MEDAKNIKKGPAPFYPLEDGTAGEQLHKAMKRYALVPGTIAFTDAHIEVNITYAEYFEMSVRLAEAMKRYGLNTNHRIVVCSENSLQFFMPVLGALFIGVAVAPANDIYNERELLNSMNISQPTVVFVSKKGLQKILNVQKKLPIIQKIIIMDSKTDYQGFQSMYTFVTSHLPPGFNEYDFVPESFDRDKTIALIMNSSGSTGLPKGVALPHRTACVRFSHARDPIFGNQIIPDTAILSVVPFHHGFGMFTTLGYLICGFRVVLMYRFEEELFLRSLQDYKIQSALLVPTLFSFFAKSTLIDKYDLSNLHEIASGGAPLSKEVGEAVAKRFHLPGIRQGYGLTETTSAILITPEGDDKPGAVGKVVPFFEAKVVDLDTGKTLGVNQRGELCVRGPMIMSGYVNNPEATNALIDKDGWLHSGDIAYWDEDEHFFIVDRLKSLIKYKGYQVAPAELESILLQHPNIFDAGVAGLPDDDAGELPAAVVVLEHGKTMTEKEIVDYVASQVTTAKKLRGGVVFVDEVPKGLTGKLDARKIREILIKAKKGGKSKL
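Purified P. pyralis luciferase (10nM final) in 50mM Tris acetate pH 7.5, 10mM Mg acetate, 0.01% Tween-20, 0.05% BSA with 10uM D-luciferin and 10uM ATP. Compounds titrated qHTS. Luminescence imaged on CCD.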
Active calls of the source: *; i = inactive; ? = inconclusive; · = no result given; ! = a repeat was not active; [ ] = another dose, or the depositor's remark. Unless noted, calls come from the whole dose curve; as a rule, active = well fitted curve in the direction sought with a large enough effect; inconclusive = small, poorly fitted or top-dose-only effect, or another doubt; inactive = no such curve, though single readings can be large; an effect the other way counts as inactive or inconclusive. Unless noted, % is set by controls: 0 for no effect and ±100 for the full control effect; potency is the fitted concentration of half-maximal effect.

SMILES	NIH3T3 tox	NPR1 antag	HEK293 tox	SNCA expr inhib	HEK293 viab	FLuc inh
Cn1cc(-c2cnc3[nH]cc(CC(=O)Nc4cccc(OC(F)(F)F)c4)c3c2)cn1	?	?	?	-15%[87.6 µM]	?	i
NC(=O)c1cccnc1OC1CCN(C(=O)c2ccoc2)C1 (stereo not given)	-7%	2%	-3%	?	11%	i
COc1ccc(-c2cc(C[C@H]3CNCC[C@H]3CC(=O)N(C)Cc3ccccc3)no2)cc1	35µM*	-22%[70.6 µM]	32µM*	-22%[87.6 µM]	-4%[87.6 µM]	i
O=C(NC1CCN(c2cc(-c3ccccc3)[nH]n2)CC1)c1ccccc1	?	-25%	?	39%	8%	i
CN1CCOc2c(C(=O)NCc3cccnc3)cc(-c3ccccc3F)cc21	?	3%[70.6 µM]	100µM*	-9%[87.6 µM]	?	i
Cn1ccc2c(C(=O)NCc3cccnc3)nc(-c3ccncc3)cc21	?	2%[70.6 µM]	?	37%[87.6 µM]	7%[87.6 µM]	?
O=C(NC1CCCCCC1)c1cc(-c2ccc(Cl)cc2Cl)c2nncn2n1	?	·	40µM*	-7%	-18%[12.5 µM]	·
CCc1nc2c(c(-c3ccc(Cl)cc3)n1)CN(S(=O)(=O)c1ccccc1)CC2	20µM*!	2%	5%	-4%	-2%	i
COc1ccccc1-c1cccc(CN2CCCC(C(=O)NCc3ccc4c(c3)OCO4)C2)c1 (stereo not given)	?	·	35µM*	?	-10%	·
COCCCN1C(=O)N(Cc2ccccc2)C(=O)C12CCN(Cc1cccs1)CC2	4%	-2%	?	-1%	3%	i
CC(Oc1ccccc1)C(=O)N1CC(Oc2cccc(-c3nc(-c4ccccc4)no3)c2)C1 (stereo not given)	28µM*	-27%	32µM*	24%	7%	?
Cc1cccnc1CNC[C@H]1O[C@@H]2C[C@@H](CC(=O)NCc3nccn3C)O[C@@H]2[C@@H]1O	-23%[174 µM]	2%[70.6 µM]	i	-20%[87.6 µM]	-10%[87.6 µM]	i
CC(C)CNC(=O)c1ccc2nnc(-c3cc[nH]c3)n2c1	-21%[138 µM]	·	5%[172 µM]	-3%[87.6 µM]	-1%[87.6 µM]	·
Cc1cccc(-c2nc3ccc(C(=O)N4CCOCC4)cc3o2)n1	22µM*	·	32µM*	-10%	0%	·
Cn1ncc2c(C(=O)NCc3ccc(F)cc3)cc(C(C)(C)C)nc21	?	·	100µM*!	-11%[87.6 µM]	4%[12.5 µM]	·
O=C(C1CCCN1C(=O)c1ccc(Cl)cc1)N1CCC(c2nc3ncccc3[nH]2)CC1 (stereo not given)	-5%	·	-10%	-6%	-7%	·
COc1ccc([C@H]2C[C@@H](O)[C@@H](O)[C@@H]2NS(=O)(=O)c2ccc(C(F)(F)F)cc2)cc1	-28%[174 µM]	2%[70.6 µM]	100µM*	-2%[87.6 µM]	5%[87.6 µM]	i
O=C(NCC1CCN(c2cc(-c3ccc(F)cc3)[nH]n2)CC1)c1n[nH]c2c1CCCC2	35µM*	?	40µM*	-23%	-14%	?
C=CCN1C[C@@]2(C(=O)O)CN(c3nccc4ccccc34)C[C@H]2C1=O	-4%	3%	-8%	2%	-6%	i
COc1cccc(CNC(=O)Nc2cccc(-c3ccc(N4CCCCC4)nn3)c2)c1	?	10µM*	32µM*	-69%	-15%	0.25µM*
CC(C)CCC[C@@H](C)[C@H]1CC[C@H]2[C@@H]3CC=C4C[C@@H](OC(=O)NCCN(C)C)CC[C@]4(C)[C@H]3CC[C@]12C	·	·	·	·	-1%	·
C=CCNC(=O)[C@@H]1Cc2cn(Cc3c(C)noc3C)c3cccc(c23)[C@H](CC(C)C)N1	112µM*	0%[70.6 µM]	100µM*	-6%[87.6 µM]	-2%[87.6 µM]	i
CC(C)c1ccc(CN2CCCC3(CCN(C(=O)c4ccsc4)C3)C2)cc1 (stereo not given)	?	4%	?	10%	-2%	i
